Screening data deposited in PubChem BioAssay by National Center for Advancing Translational Sciences (NCATS).
TDP1 cell CPT: qHTS for Inhibitors of human tyrosyl-DNA phosphodiesterase 1 (TDP1): qHTS in cells in presence of CPT; Potency, µM (top dose mostly 46.2 µM), for the others: at the highest dose activity change, negative = growth inhibition, actives largely listed as inhibitors; chicken DT40 Tdp1-/-;hTDP1 cells + 20 nM CPT, ATP luminescence, 48 h; actives 12% (n = 420,000); further: on the % scale 0 is the no-effect control and ±100 the full control effect; nearly all actives have a fitted effect of over 55% in size
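Chicken DT40 Tdp1-/- cells stably complemented with human TDP1 were seeded at 400 cells/well in medium containing 20 nM camptothecin, exposed to pin-transferred compounds, and grown at 37 °C for at least 48 hr. Viability was read as ATP luminescence.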
ATXN2 expr inh: Primary qHTS for Inhibitors of ATXN expression. HEK-293 ATXN2-luciferase reporter, luminescence, 24 h. Potency, µM (top dose mostly 57 µM), inactives show at the top dose activity change, negative = inhibition, hits mostly inhibitors. actives 0.72% (n = 360,000); further: on the % scale 0 is the no-effect control and ±100 the full control effect; nearly all actives have a fitted effect of over 55% in size
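ATXN2-luciferase reporter cells (luciferase flanked by upstream and downstream ATXN2 gene portions) were treated 24 h at 37 °C with compounds at up to 57 uM. SteadyGlo luminescence gave expression; GF-AFC fluorescence gave viability.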
S2 tox: Viability Counterscreen for Primary qHTS for Inhibitors of ATXN expression | actives 0.49% (n = 400,000) | Potency, µM (doses to about 56.7 µM), hits mostly cytotoxic | S2 cells (HEK-293 line with an ATXN2-luciferase reporter) viability, CellTiter-Fluor protease fluorescence, 24 h; further: nearly all actives have a fitted effect of over 40% in size
DT40 TDP1 no CPT: qHTS for Inhibitors of human tyrosyl-DNA phosphodiesterase 1 (TDP1): qHTS in cells in absence of CPT; Potency, µM (doses to about 46.2 µM), without a hit: at the top dose activity change, negative = growth inhibition, hits mostly inhibitors; DT40 Tdp1-/- hTDP1 cells, no CPT, ATP luminescence, 48 h; actives 15% (n = 420,000); further: on the % scale 0 is the no-effect control and ±100 the full control effect; nearly all actives have a fitted effect of over 55% in size
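Seeded 400 DT40-hTDP1 cells/well (vehicle DMSO, no 20 nM CPT); pinned compounds; ≥48 hr at 37 °C; CellTiter-Glo luminescence as viability measure.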
HepG2 viability: qHTS for Inhibitors of TGF-b: Cytotox Counterscreen. actives 0.76% (n = 410,000). HepG2 CAGA-GFP viability, ATP luminescence, 18 h. Potency, µM (top dose mostly 46.1 µM), without a hit: top-dose activity change, negative = cytotoxicity, actives largely listed as cytotoxic. AID 588856, 2011
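HepG2 CAGA-GFP cells (1000/well, DMEM with 1% FBS) received compound, then TGF-beta at 500 pg/mL final, and were incubated 18 hours at 37 degrees C. Viability was read by CellTiter-Glo luminescence. Media-only wells were set as complete cell-killing and DMSO as no toxicity.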
TGFb SMAD3 inh: qHTS for Inhibitors of TGF-b | HepG2 CAGA-GFP TGF-b/SMAD3 reporter, GFP fluorescence, 18 h; TGF-beta stimulated, 500 pg/mL final | Potency, µM (titrated, usually from 46.1 µM), for inactives: at the top dose activity, negative = inhibition, usual class: inhibitors | actives 1.2% (n = 410,000) | AID 588855, 2011; further: on the % scale 0 is the no-effect control and ±100 the full control effect; nearly all actives have a fitted effect of over 65% in size
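TGF-beta reporter screen: HEPG2 CAGA-GFP, 1% FBS, 500 pg/mL TGF-beta final, 18 h; per-cell GFP summed per well; curves fitted and categorized by class.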
Starred values were filed as active, the others as inactive; i = inactive; ? = inconclusive; . = no result shown; ! = a repeat was not active; [ ] = another dose, or the depositor's remark. Most compounds without a hit are left out; they make up all but 17% or so of the library. The call rests on the fitted dose curve; in most records, active means well fitted curve in the direction sought with a large enough effect; inconclusive means small, poorly fitted or top-dose-only effect, or another doubt; inactive means no such curve, though single readings can be large; an effect the other way counts as inactive or inconclusive. Potency means the concentration at half of the fitted maximal effect.

SMILES	TDP1 cell CPT	ATXN2 expr inh	S2 tox	DT40 TDP1 no CPT	HepG2 viability	TGFb SMAD3 inh
CCCCCCN1CC(O)=C(c2nc3ccccc3[nH]2)C1=N	-1%	0%	i	-2%	-2%	-5%
O=S(=O)(c1ccc2nc(N3CCN(c4ccccc4)CC3)ccc2c1)N1CCCCC1	-1%	.	.	-22%	-9%	-6%
O=C(COc1ccc(C2SCCS2)cc1)NNC(=O)C(Cl)Cl	-2%	2%	i	-22%	-11%	30%
COc1ccc(-n2c(SCC(=O)c3ccc[nH]3)nnc2-c2ccccc2)cc1	-1%	1%	i	-10%	-9%	0%
COc1ccc([C@@H]2CC=C(C(=O)O)[C@H](c3ccc(C(C)(C)C)cc3)N2S(=O)(=O)c2ccc(C)cc2)cc1OC	?	-5%	i	15µM*	-15%	-3%
CCN(C(=O)CSc1nc2ccccc2n1CC(=O)Nc1ccccc1C)c1ccccc1	?	-9%	i	21µM*	-13%	-10%
CCOc1ccc(C(=O)C2CCN(C(=O)c3ccccc3C(=O)O)CC2)cc1	-7%	-7%	i	-6%	-15%	6%
CN(C)CCNC(=O)Cn1c(=O)c2cccn2c2ccc(F)cc21	23µM*!	0%	i	16µM*!	3%	12%
Cc1ccc(Cl)cc1NC(=O)C(Cc1ccccc1)NS(=O)(=O)c1cccc2nsnc12 (stereo unspecified)	?	-9%	i	?	2%	-25%
Cc1ccc2onc(CNC(=O)NCc3ccc(Cl)cc3)c2c1	-1%	-18%	?	1%	-43%	-18%
CC(=O)c1cccc(NC(=O)Cn2nc(C)n3cccc3c2=O)c1	-11%	.	.	16µM*	-10%	9%
Cc1cc(C)n(-c2cccc3cccnc23)n1	-2%	3%	i	-13%	-9%	-8%
O=[N+]([O-])c1ccc(Nc2nc(N/N=C\c3ccc4c(c3)OCO4)nc(N3CCCCC3)n2)cc1	21µM*	-2%	?	16µM*	1%	6%
COc1ccc(OC)c(-c2cc(C(=O)Nc3c(C)nn(Cc4ccc(C)cc4)c3C)no2)c1	21µM*	-9%	i	18µM*	3%	-27%
CC(=O)N/C(=C\c1ccccc1)C(=O)OCC(=O)Nc1ccc(C)c(S(=O)(=O)N(C)C)c1	-21%	5%	i	6%	0%	?
Cc1ccc(CN2C[C@@H](Sc3nc(C)cc(C)n3)C[C@H]2C(=O)N2CCN(c3ccccc3F)CC2)cc1	-11%[9.04 µM]	.	i	?	.	.
Cc1ccc(NC(=O)c2cc(S(=O)(=O)N3CCCc4ccccc43)ccc2F)cc1F	16µM*	-23%	i	6.5µM*	-7%	?
CSc1nc(Cl)c(C#N)c(-c2ccc(C)cc2)n1	9.2µM*	7%	i	?	-4%	1%
Cc1ccc2c(c1)N(C(=O)N1CCC(C(=O)NCc3cccs3)CC1)CC(C)O2 (stereo unspecified)	?	.	.	18µM*	-19%	?
Cc1cccc(N=N/C(=C\O)C(=O)c2ccc(Br)cc2)c1	8.2µM*	-33%	.	?	-70%	10µM*
COC(=O)Oc1ccc(/C=N/NC(=O)CSCc2ccc(Cl)cc2)cc1OC	26µM*	.	i	12µM*	-23%	-3%
O=C(c1cccc(Cl)c1)N1CCN(c2ncnc3c2cnn3-c2ccccc2)CC1	20%	2%	i	-4%	0%	15%
O=C1c2oc3ccc(Cl)cc3c(=O)c2C(c2cccc(Br)c2)N1CCO (stereo unspecified)	26µM*	7%	i	?	5%	-16%
COc1ccc(C(CNc2ncnc3sccc23)N(C)C)cc1OC (stereo unspecified)	0%	1%	i	-22%	-17%	-3%
CC(=O)Nc1ccc(Nc2nc(-c3sc(NC(C)=O)nc3C)cs2)cc1	16µM*	-37%	?	13µM*	-13%	-7%
SMILES	TDP1 cell CPT	ATXN2 expr inh	S2 tox	DT40 TDP1 no CPT	HepG2 viability	TGFb SMAD3 inh
Cc1ccc(NS(=O)(=O)c2ccc(-c3cc(C)no3)cc2)c(C)c1	4.6µM*	.	.	5.8µM*	-46%	13µM*
S=c1nc(Cc2ccccc2)[nH]c2ccccc12	26µM*	14%	i	?	4%	1%
O=C(NC1CCCCC1)C(c1cccnc1)N(C(=O)CCl)c1ccccc1Cl (stereo unspecified)	?	-29%	i	?	2%	-26%
CN(C)CCN1CCN(C(c2ccnc3ccccc23)c2nnnn2-c2ccc3c(c2)OCCO3)CC1 (stereo unspecified)	-23%	4%	i	16µM*	.	.
OCC[C@@H]1C[C@H](O)[C@@H](O)[C@]2(CCCO2)O1	-1%	7%	i	6%	-15%	2%
C[N+]1(CC(=O)c2ccc(I)cc2)CCCc2ccccc21 (stereo unspecified)	7.9µM*	.	.	7.1µM*	-41%	-14%
CCc1nc(SCC(=O)Nc2cccc(C(F)(F)F)c2)c2c(=O)n(C)c(=O)n(C)c2n1	?	-24%	?	9.2µM*	-16%	-6%
N=C(N)c1ccc(/C=C/c2ccc(C(=N)N)cc2O)cc1	13µM*!	-23%	i	?	-1%	-1%
CCC(C)NC(=O)C1CCN(S(=O)(=O)c2ccc(-n3cnnn3)cc2)CC1 (stereo unspecified)	-2%	20%	i	3%	-10%	4%
CCCCCc1ccc(OCCCC[n+]2ccccc2)c(CCCCC)c1	2.6µM*	14µM*	?	2.6µM*	-157%	?
Cn1c2c(c(=O)n(C)c1=O)C(c1ccccc1Cl)C(C#N)=C(N)O2 (stereo unspecified)	-17%	-9%	i	-12%	-25%	0%
